In PubChem BioAssay (EPA / NIEHS):
Calls of active or inactive are those of the source. Rule for the calls: active = hit-call score of the fitted dose curve at least 0.9, where 1 is the maximum; inactive = score below 0.9.

These molecules were tested on Ezrin (EZR), EZR (gene 7430) (assay: LTEA_HepaRG_EZR: Life Technologies and Expression Analysis (LTEA) Assay for Ezrin (EZR) using HepaRG (AID 2283491)). Settings: mRNA level, 48 h; actives raise or lower the signal.
Description: It is a marker of Cellular remodeling.Data from the assay component LTEA_HepaRG_EZR was analyzed into 1 endpoint. This assay endpoint, LTEA_HepaRG_EZR, was analyzed with bidirectional fitting relative to DMSO as the negative control and baseline of activity. Using a type of inducible reporter, measures of mRNA induction for gain or loss-of-signal activity can be used to understand regulation of transcription factor activity. To generalize the intended target to other relatable targets, this assay endpoint is annotated to the membrane protein intended target family, where the subfamily is Cellular remodeling.
A total of 1060 chemcials from the ToxCast library were tested in eight-point concentration-response experiments. Cell culture and cytotoxicity assays were conducted at Thermo Fisher Scientific's Custom Services facility (Madison, WI). A single lot of human HepaRG cells (Thermo Fisher Scientific, Frederick, MD) was used for the cell culture experiments. 96-well format collagen type I coated plates of human HepaRG cells were prepared using established methods. Briefly, cryopreserved HepaRG cells were thawed, plated at a density of approximately 100,000 cells/well in HepaRG Thaw, Plate, and General Purpose media (HPRG770, Thermo Fisher Scientific), and incubated for 48 hours. 0.5% DMSO was selected as vehicle control to balance the requisite need of DMSO in HepaRG cultures to maintain differentiation (for example, baseline metabolism, proportions of hepatocytes vs. cholangiocytes), while enabling further hepatic receptor pathway activation (for example, PXR and CAR) in response to chemical exposure. 48 hours after plating, the culture medium was replaced with HepaRG Serum-Free Incudtion Media. Cells were exposed to each test chemical in duplicate and maintained in CO2 incubators for another 48 hours. Chemical plates were thawed to room temperature and 200x concentrations of treatment groups were prepared. 8-point conentration-reponse curves were made with the highest exposure at 100 uM, followed by half-log dilutions, all in 0.5% DMSO. Each test plate contained variouse controls, induction positive controls (1mM phenobarbital), cytotoxicity positive controls ([…] aflatoxin B1), vehicle controls (0.5% DMSO), and total lysis controls (0.5% DMSO). Cell morphology images were taken using an Essen IncuCyte FLR automated microscope, with six 96-well plates imaged in about 24 minutes. Images were captured and exported and JPEG files. Spent culture media was transfered to black-well plates for the LDH assay, and remaining media was sorted at -80 C for later use. Cells were treated with RLT buffer and frozen until shipped for gene expression analysis. Total RNA was isolated from the cell suspension in 75 uL of Buffer RLT (Qiagen, Germantown, MD 20874) by Quintiles/Expression Analysis (Durham, NC) using a custom isolation procedure. Total RNA from each plate well was transferred to a preamplification plate. Fluidigm's 96.96 Dynamic ArrayTM (Fluidigm, Amsterdam, the Netherlands) technology was used for gene expression analyses by quantitative reverse transcription polymerase chain reaction (qRT-PCR, performed by Quintiles/Expression Analysis, Durham, NC)89. Standard TaqManTM Assays (Applied Biosystems/ThermoFisher Scientific, Foster City, CA) were used to assess the expression of 93 genes selected based on their selectivity and sensitivity to important hepatic receptors known to be modulated by environmental chemicals; importance in human hepatocyte functionality; and hepatotoxicity. Three "housekeeping" endogenous control genes were also included and used for normalization: actin beta (ACTB), Glyceraldehyde 3 phosphate dehydrogenase (GAPDH) and RNA Polymerase II Subunit A (POLR2A). qRT-PCR was conducted according to the manufacturer's protocol.

| SMILES | outcome | AC50 |
| --- | --- | --- |
| CCCCCCCCN(C)CCCCCCCC | inactive | – |
| CC(C)(C)c1cc(/C=C2\SC(N)=NC2=O)cc(C(C)(C)C)c1O | inactive | – |
| O=C1CCC(C2CCCCC2)CC1 | inactive | – |
| CCCCCCCCCCCC[N+](C)(C)C | – | 83.7 µM (active) |
| Clc1ccccc1C(c1ccccc1)(c1ccccc1)n1ccnc1 | inactive | – |
| CN(C[C@@H](CC[N+]12CCC(C3CCCCC3)(CC1)CC2)c1ccc(Cl)c(Cl)c1)C(=O)c1cc(C(F)(F)F)cc(C(F)(F)F)c1 | inactive | – |
| Cc1cc(F)ccc1-c1cc(N2CC[C@@H](O)[C@H]2CO)ncc1N(C)C(=O)C(C)(C)c1cc(C(F)(F)F)cc(C(F)(F)F)c1 | – | 20.8 µM (active) |
| Cc1ncc(CO)c(CO)c1O | inactive | – |
| CCCCCCCCOc1ccc(C(=O)c2ccccc2)c(O)c1 | inactive | – |
| C[C@]12CC[C@@H]3c4ccc(O)cc4CC[C@H]3[C@@H]1CC[C@H]2O | inactive | – |
| CCCCOC(=O)CC(CC(=O)OCCCC)(OC(C)=O)C(=O)OCCCC | inactive | – |
| O=c1ccc2ccccc2o1 | inactive | – |
| CC(C)(O)c1ccc(CNC(=O)c2cccnc2Oc2ccc3nonc3c2)cc1 | inactive | – |
| CN(C)C(=O)C1(N2CCCCC2)CCN(CC[C@@]2(c3ccc(Cl)c(Cl)c3)CN(C(=O)c3ccccc3)CCO2)CC1 | – | 60.6 µM (active) |
| O=C(O)Cn1c(=O)n(Cc2ccc(Br)cc2F)c(=O)c2ccc(Cl)cc21 | inactive | – |
| CO[C@H]1/C=C/O[C@@]2(C)Oc3c(C)c(O)c4c(O)c(c(/C=N/N5CCN(C)CC5)c(O)c4c3C2=O)NC(=O)/C(C)=C\C=C\[C@H](C)[C@H](O)[C@@H](C)[C@@H](O)[C@@H](C)[C@H](OC(C)=O)[C@@H]1C | inactive | – |
| OCCO | inactive | – |
| CCN(Cc1cccnc1)C(=O)c1cccc(Cl)c1[C@]1(C)C(=O)N(Cc2ccc(OC)cc2OC)c2ccc(Cl)cc21 | inactive | – |
| CC/C(=C(/CC)c1ccc(O)cc1)c1ccc(O)cc1 | inactive | – |
| CCCC(=O)OCCC(C)C | inactive | – |

| SMILES | outcome | AC50 |
| --- | --- | --- |
| O=C1c2ccccc2C(=O)N1CCc1noc(-c2ccc(CN3CCCCCC3)s2)n1 | inactive | – |
| CCCCCCCCCCCO | inactive | – |
| CCCCCCCCOC(=O)c1cc(O)c(O)c(O)c1 | inactive | – |
| CC(=O)N1CCN(c2ccc(OC[C@H]3CO[C@](Cn4ccnc4)(c4ccc(Cl)cc4Cl)O3)cc2)CC1 | inactive | – |
| Cc1ccc(C(C)C)cc1 | inactive | – |
| CC(C)(c1cc(Br)c(O)c(Br)c1)c1cc(Br)c(O)c(Br)c1 | inactive | – |
| CCCCCCCCCCCCO | inactive | – |
| CCN(CC)C(=O)c1cc(S(=O)(=O)Cc2ccccc2)c(N2CCC(c3ccccc3)CC2)cc1N(CC)CCN(C)C | inactive | – |
| COc1cccc([C@H](O)C2CCN(CCc3ccc(F)cc3)CC2)c1OC | inactive | – |
| CCCCCc1ccc(N)cc1 | inactive | – |
| O=C(OCCCCCCOC(=O)c1ccccc1)c1ccccc1 | inactive | – |
| C[C@]12CC[C@@H]3c4ccc(O)cc4CC[C@H]3[C@@H]1CCC2=O | inactive | – |
| CN(C)c1ccc(C(=C2C=CC(=[N+](C)C)C=C2)c2ccc(N(C)C)cc2)cc1 | – | 32 µM (active) |
| O=c1c(-c2ccc(O)cc2)coc2cc(O)cc(O)c12 | inactive | – |
| NCc1cccc(C2CCN(C(=O)c3ccc(C#Cc4ccccc4F)o3)CC2)c1 | inactive | – |
| CCCCCCCCCC(=O)O | inactive | – |
| CN1C(=O)CC[C@H]1c1cccnc1 | inactive | – |
| Cc1oc2c(NC(=O)c3c(Cl)cccc3Cl)cccc2c1C(C)(C)O | inactive | – |
| c1ccc2n[nH]nc2c1 | inactive | – |
| O=C(O)c1ccccc1C(=O)OCc1ccccc1 | inactive | – |
